Source: ChEMBL document CHEMBL3988442, “University of Dundee, Small-Polar-MMV Screening Library” (2021)

Biological target: T1, Aspartate--tRNA(Asp/Asn) ligase (Mycobacterium tuberculosis (strain ATCC 25618 / H37Rv)) (UniProt P9WFW3); note: in the data most compounds retested in dose-response had high values
T1 sequence (whole entry): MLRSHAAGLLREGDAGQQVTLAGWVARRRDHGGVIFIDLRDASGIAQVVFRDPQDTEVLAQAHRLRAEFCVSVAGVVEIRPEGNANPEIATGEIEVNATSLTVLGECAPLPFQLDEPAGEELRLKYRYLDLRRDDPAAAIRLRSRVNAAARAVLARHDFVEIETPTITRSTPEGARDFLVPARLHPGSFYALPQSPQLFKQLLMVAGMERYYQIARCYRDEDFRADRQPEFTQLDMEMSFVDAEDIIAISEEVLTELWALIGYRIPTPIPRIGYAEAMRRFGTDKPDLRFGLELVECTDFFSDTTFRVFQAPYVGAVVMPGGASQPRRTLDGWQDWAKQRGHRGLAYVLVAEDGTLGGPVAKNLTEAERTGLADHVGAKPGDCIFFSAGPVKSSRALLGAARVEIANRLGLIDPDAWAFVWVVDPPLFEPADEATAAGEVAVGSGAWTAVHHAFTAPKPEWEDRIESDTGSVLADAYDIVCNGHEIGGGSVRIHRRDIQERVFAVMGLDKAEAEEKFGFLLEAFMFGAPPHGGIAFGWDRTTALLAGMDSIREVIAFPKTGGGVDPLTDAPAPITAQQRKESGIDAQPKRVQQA
Experiment: Assay for Asp RNA synthetase-1 from Mycobacterium tuberculosis
Format: functional
Set-up: scale not given: direction of the effect not stated beside the values
Conditions: 30 µM

Point of comparison: `CNC(=O)CCCNCc1c(C)nn(C)c1N(C)C`, Percent Effect 2.12%. Against it:
- CSC(C)C(=O)N1CCCN(Cc2cnn(C(C)C)c2)CC1 (stereo not given) — lower, -0.235%
- CCO[C@@H]1CC[C@H]2[C@H]1OCCN2C(=O)C1CCOCC1 — lower, -5.84%
- CCC(=O)N1CCC2(COCc3c(C)nc(N(C)C)nc32)C1 (stereo not given) — higher, 6.18%
- CC(O)CN(CC(=O)NC(=O)NC1CC1)c1ccccc1 (stereo not given) — lower, -1.82%
- Cc1cccc(CN2CCC3(CCCN(C(=O)NC4CC4)C3)C2=O)n1 (stereo not given) — higher, 6.63%
- COCCO[C@H]1CCN(C(=O)C2CCOCC2)[C@H]1Cc1ccncc1 — higher, 4.84%
- Cc1cc(C)n(CC2CCCN2C(=O)CCCNc2ncccn2)n1 (stereo not given) — lower, -2.92%
- COc1ccc(CNCc2ccc(N3CCCCC3)nc2)cc1OC — lower, 1.06%
- CC(C)Cc1cc(NC(=O)c2ccc(=O)[nH]n2)n(C)n1 — lower, -2.97%
- COc1ccc(C2CCCN2C(=O)c2csc(NC(C)=O)n2)cc1 (stereo not given) — lower, 0.516%
- O=C(COC(=O)Cc1cccs1)NCc1cccc(NC(=O)C2CC2)c1 — lower, -1.66%
- CCc1ccc(C2CCCCCN2Cc2nc(CCOC)no2)o1 (stereo not given) — higher, 10.6%
- CC(=O)N(Cc1noc(C)n1)C1CCN(Cc2ccccc2C#N)C1 (stereo not given) — higher, 2.26%
- COc1cc(CNCc2ccc(C(C)O)cc2)cc2c1OCO2 (stereo not given) — lower, -6.24%
- CC(C)COC(C)C(=O)NCc1ccc(N(C)C)cc1 (stereo not given) — higher, 5.65%
- CN(CCn1nc2ccccn2c1=O)CC(=O)N1CCCC1 — lower, -1.5%
- Cc1nc(CN(C)C2CCN(Cc3ccc4c(c3)OCCO4)C2)no1 (stereo not given) — lower, -4.04%
- Cc1ccc(CN2CCOC3(CCCN(C(=O)c4ccco4)C3)C2)s1 (stereo not given) — higher, 4.58%
- O=C(Cn1nc2c(cc1=O)CCCC2)N[C@@H](C(=O)O)c1ccccc1 — lower, -1.42%
- Cc1nc(CN2CCCC(Cn3cc(CCO)nn3)C2)c[nH]1 (stereo not given) — lower, 0.881%
- O=C(NCc1ccccc1)c1nnc2ccc(N3CCOCC3)cc2n1 — lower, -1.02%
- CCC(C)(C)NC(=O)C1CC(=O)N(CC2CC2)C1 (stereo not given) — higher, 5.42%
- c1ccc2sc(CN3CCOC(Cn4cccn4)C3)nc2c1 (stereo not given) — lower, -0.285%
- CN(C)C(=O)N1CCN(Cc2noc(Cc3ccccc3)n2)CC1 — lower, 0.542%
- CCn1nc(C)c2nc(C(C)C)nc(NCCCO)c21 — higher, 3.48%
- COc1cc(CCC(=O)NC2CC2)ccc1OCC(F)(F)F — lower, 1.01%
- O=C(NCCN1CCCCCC1=O)c1n[nH]c(=O)c2ccccc12 — lower, -3.85%
- COc1cccc(CNc2cnn(C)c(=O)c2Cl)c1 — lower, -6.1%
- Cc1c(C)n(Cc2ccncc2)c2nc3c(c(N)c12)CCCCC3 — higher, 4.67%
- O=C(O)c1cc(S(=O)(=O)Nc2ccc(Cl)cc2)cc2c1OCCO2 — lower, 0.0437%
- O=C(NCC(=O)N1CCc2ccccc2C1)c1ccoc1 — lower, 1.62%
- CC(C)c1cc(N2CCC(CCC(=O)NC3CC3)CC2)n2nccc2n1 — lower, 0.32%
- Cc1noc(C2CCN(C(=O)CCNS(C)(=O)=O)CC2)n1 — lower, -0.989%
- Cc1ccc(NC(=O)CNc2cccc3c2CCCC3)c(Br)c1 — lower, -0.719%
- O=C([C@@H]1CCO[C@@H]2CCN(Cc3cccnc3)C[C@H]21)N1CCCCO1 — higher, 6.53%
- NC(=O)c1cc(C2CCCN(C(=O)CCc3ccsc3)C2)n[nH]1 (stereo not given) — lower, -5.77%
- Cc1nc(CN2CC3(CCN(c4ncc(F)cn4)C3)CC2=O)cs1 (stereo not given) — higher, 3.16%
- O=C(Cn1nc(-c2ccc(F)cc2)oc1=O)Nc1ccccc1 — lower, -1.5%
- Cc1ncsc1C(=O)NC1CCN(CC(=O)N(C)C(C)(C)C#N)CC1 — lower, -2.42%

Biological target: Shiga toxin 2 (Escherichia coli O157:H7) (UniProt P09385+P09386)
Experiment: E. coli 0.157:H7 Shiga Toxin SOP - stx2 screening assay
Format: functional
Set-up: scale not given: direction of the effect not stated beside the values
Conditions: 30 µM

Point of comparison: `O=C(NCCN1CCCCCC1=O)c1n[nH]c(=O)c2ccccc12`, Percent Effect -6.19%. Against it:
- CSC(C)C(=O)N1CCCN(Cc2cnn(C(C)C)c2)CC1 (stereo not given) — higher, 20.4%
- CCO[C@@H]1CC[C@H]2[C@H]1OCCN2C(=O)C1CCOCC1 — higher, 8.02%
- CCC(=O)N1CCC2(COCc3c(C)nc(N(C)C)nc32)C1 (stereo not given) — lower, -30.5%
- CC(O)CN(CC(=O)NC(=O)NC1CC1)c1ccccc1 (stereo not given) — higher, 4.59%
- Cc1cccc(CN2CCC3(CCCN(C(=O)NC4CC4)C3)C2=O)n1 (stereo not given) — higher, -5.22%
- COCCO[C@H]1CCN(C(=O)C2CCOCC2)[C@H]1Cc1ccncc1 — lower, -17.6%
- Cc1cc(C)n(CC2CCCN2C(=O)CCCNc2ncccn2)n1 (stereo not given) — higher, 26.1%
- COc1ccc(CNCc2ccc(N3CCCCC3)nc2)cc1OC — lower, -82.1%
- CC(C)Cc1cc(NC(=O)c2ccc(=O)[nH]n2)n(C)n1 — lower, -34.7%
- COc1ccc(C2CCCN2C(=O)c2csc(NC(C)=O)n2)cc1 (stereo not given) — lower, -30.4%
- O=C(COC(=O)Cc1cccs1)NCc1cccc(NC(=O)C2CC2)c1 — higher, 28%
- CCc1ccc(C2CCCCCN2Cc2nc(CCOC)no2)o1 (stereo not given) — lower, -30.6%
- CC(=O)N(Cc1noc(C)n1)C1CCN(Cc2ccccc2C#N)C1 (stereo not given) — higher, -3.66%
- COc1cc(CNCc2ccc(C(C)O)cc2)cc2c1OCO2 (stereo not given) — lower, -48%
- CNC(=O)CCCNCc1c(C)nn(C)c1N(C)C — lower, -15.3%
- CC(C)COC(C)C(=O)NCc1ccc(N(C)C)cc1 (stereo not given) — lower, -8.68%
- CN(CCn1nc2ccccn2c1=O)CC(=O)N1CCCC1 — higher, -5.38%
- Cc1nc(CN(C)C2CCN(Cc3ccc4c(c3)OCCO4)C2)no1 (stereo not given) — higher, 5.87%
- Cc1ccc(CN2CCOC3(CCCN(C(=O)c4ccco4)C3)C2)s1 (stereo not given) — lower, -29.2%
- O=C(Cn1nc2c(cc1=O)CCCC2)N[C@@H](C(=O)O)c1ccccc1 — lower, -35.6%
- Cc1nc(CN2CCCC(Cn3cc(CCO)nn3)C2)c[nH]1 (stereo not given) — lower, -6.46%
- O=C(NCc1ccccc1)c1nnc2ccc(N3CCOCC3)cc2n1 — lower, -21.5%
- CCC(C)(C)NC(=O)C1CC(=O)N(CC2CC2)C1 (stereo not given) — higher, 28.9%
- c1ccc2sc(CN3CCOC(Cn4cccn4)C3)nc2c1 (stereo not given) — higher, 27.3%
- CN(C)C(=O)N1CCN(Cc2noc(Cc3ccccc3)n2)CC1 — higher, 8.78%
- CCn1nc(C)c2nc(C(C)C)nc(NCCCO)c21 — higher, -3.03%
- COc1cc(CCC(=O)NC2CC2)ccc1OCC(F)(F)F — higher, 30.2%
- COc1cccc(CNc2cnn(C)c(=O)c2Cl)c1 — higher, 11.4%
- Cc1c(C)n(Cc2ccncc2)c2nc3c(c(N)c12)CCCCC3 — lower, -41.4%
- O=C(O)c1cc(S(=O)(=O)Nc2ccc(Cl)cc2)cc2c1OCCO2 — lower, -7.1%
- O=C(NCC(=O)N1CCc2ccccc2C1)c1ccoc1 — lower, -10.2%
- CC(C)c1cc(N2CCC(CCC(=O)NC3CC3)CC2)n2nccc2n1 — higher, -4.79%
- Cc1noc(C2CCN(C(=O)CCNS(C)(=O)=O)CC2)n1 — lower, -13.5%
- Cc1ccc(NC(=O)CNc2cccc3c2CCCC3)c(Br)c1 — higher, 7.99%
- O=C([C@@H]1CCO[C@@H]2CCN(Cc3cccnc3)C[C@H]21)N1CCCCO1 — lower, -26.6%
- NC(=O)c1cc(C2CCCN(C(=O)CCc3ccsc3)C2)n[nH]1 (stereo not given) — higher, 21.2%
- Cc1nc(CN2CC3(CCN(c4ncc(F)cn4)C3)CC2=O)cs1 (stereo not given) — higher, -4.09%
- O=C(Cn1nc(-c2ccc(F)cc2)oc1=O)Nc1ccccc1 — lower, -19.2%
- Cc1ncsc1C(=O)NC1CCN(CC(=O)N(C)C(C)(C)C#N)CC1 — higher, 25.4%
